Consider ten compounds from PubChem BioAssay (NCI).

The panel holds about 79,000 compounds, 15% with a hit somewhere; the sample as a whole holds those more often. A number with no mark means an inactive call. Activity calls are given as the source filed them. No stated cut-off is given here; in the data, active means growth inhibition above about 70%; inactive means the rest.

Assay [1] is described as follows: NCI Yeast Anticancer Drug Screen. Data for the rad50 strain (AID 155).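 Further: 0% = growth of vehicle-only cultures of the same strain.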 To be noted: S. cerevisiae rad50 strain growth inhibition, active compounds read high. In outline:
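A DNA repair-deficient yeast mutant serves as the test organism; compound-induced growth inhibition is calculated against vehicle-treated cells.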

Assay [2] is described as follows: NCI Yeast Anticancer Drug Screen. Data for the mec2-1 strain (AID 157). As to conditions: S. cerevisiae mec2-1 strain, active compounds read high. In outline: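 Each compound was tested on mec2-1 yeast, a strain altered in DNA damage repair or cell cycle control. Growth inhibition is reported relative to vehicle.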
Assay [3] is described as follows: NCI Yeast Anticancer Drug Screen. Data for the sgs1 mgt1 strain (AID 161).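 Further: 0% = growth of cultures given vehicle only.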 To be noted: S. cerevisiae sgs1 mgt1 strain, active compounds read high. In outline: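 Read-out: growth inhibition vs vehicle controls. Cells: mutant yeast strain deficient in DNA damage repair.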
The nature of assay [4]: NCI Yeast Anticancer Drug Screen. Data for the cln2 rad14 strain (AID 165).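 Further: 0% = growth equal to vehicle treated cultures.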 As to conditions: S. cerevisiae cln2 rad14 strain, active compounds read high. In outline: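 Test compounds were added to cln2 rad14 yeast cultures; inhibition of growth was then determined by comparison with vehicle treatment.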
A short description of assay [5]: NCI Yeast Anticancer Drug Screen. Data for the bub3 strain (AID 167). To be noted: S. cerevisiae bub3 mutant strain, active compounds read high. In outline:
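Inhibition values come from growth of compound-treated mutant yeast normalised to vehicle-treated controls.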

The nature of assay [6]: NCI Yeast Anticancer Drug Screen. Data for the mlh1 rad18 strain (AID 175). As to conditions: S. cerevisiae mlh1 rad18 strain growth inhibition, active compounds read high. In outline: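 Inhibition values reflect reduced growth of mutant yeast versus vehicle-treated controls following compound exposure; the mutations affect DNA damage repair.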
The mark [7] stands for this setting: at 5.0 µM (retest, dose inferred, filed as 0.5).
[8] abbreviates: at 50.0 µM (retest, dose inferred, filed as 5.0).

As for `CC(C)CN(CC(C)C)CN1C(=O)/C(=C/c2ccc([N+](=O)[O-])cc2)SC1=S`, the growth inhibition in assay [1] (setting [7]) is 16%; in assay [1] (setting [8]) it was 53%; in assay [1] (at 50.0 µM) it was 63.2%; in assay [2] (setting [7]), 8%; in assay [2] (setting [8]), 61%; in assay [2] (at 50.0 µM), 40.3%. For the same compound, the growth inhibition is 11% in assay [3] (setting [7]); 59% in assay [3] (setting [8]); 67.7% in assay [3] (at 50.0 µM); 37% in assay [4] (setting [7]); 44% in assay [4] (setting [8]); 46.9% in assay [4] (at 50.0 µM). Also, the growth inhibition in assay [5] (setting [7]) is 4%; in assay [5] (setting [8]), 37%; in assay [5] (at 50.0 µM) it was 41.2%; in assay [6] (setting [7]) it was 26%; in assay [6] (setting [8]), 66%; in assay [6] (at 50.0 µM) it was 71.2% (active).
Turning to `Oc1ccc(SCc2cc(O)ccc2O)cc1`, the growth inhibition was 9% in assay [1] (setting [7]); 93% (active) in assay [1] (setting [8]); 86% (active) in assay [1] (at 50.0 µM); 8% in assay [2] (setting [7]); 73% (active) in assay [2] (setting [8]); 91.2% (active) in assay [2] (at 50.0 µM). The growth inhibition is -17% in assay [3] (setting [7]); 48% in assay [3] (setting [8]); 84.5% (active) in assay [3] (at 50.0 µM); -13% in assay [4] (setting [7]); 69% in assay [4] (setting [8]); 66% in assay [4] (at 50.0 µM). In addition, the growth inhibition in assay [5] (setting [7]) is -26%; in assay [5] (setting [8]), 73% (active); in assay [5] (at 50.0 µM), 86.7% (active); in assay [6] (setting [7]) it was 10%; in assay [6] (setting [8]), 86% (active); in assay [6] (at 50.0 µM), 82.1% (active).
On to `Cc1cc(Cl)c(O)c(-c2cc(-c3ccccc3O)c(C#N)c(N)n2)c1`, for which the growth inhibition was 4% in assay [1] (setting [7]); 75% (active) in assay [1] (setting [8]); 59.5% in assay [1] (at 50.0 µM); -22% in assay [2] (setting [7]); 80% (active) in assay [2] (setting [8]); 52.1% in assay [2] (at 50.0 µM). Moreover, the growth inhibition in assay [3] (setting [7]) was -28%; in assay [3] (setting [8]) it was 80% (active); in assay [3] (at 50.0 µM) it was 67.7%; in assay [4] (setting [7]), -4%; in assay [4] (setting [8]) it was 65%; in assay [4] (at 50.0 µM), 69.4%. The growth inhibition was -59% in assay [5] (setting [7]), 73% (active) in assay [5] (setting [8]) and 62.4% in assay [5] (at 50.0 µM).
For `c1ccc(CC[n+]2csc3ccccc32)cc1`, the growth inhibition is -2% in assay [1] (setting [7]); 73% (active) in assay [1] (setting [8]); 57% in assay [1] (at 50.0 µM); 0% in assay [2] (setting [7]); 84% (active) in assay [2] (setting [8]); 50.5% in assay [2] (at 50.0 µM). In addition, the growth inhibition was -2% in assay [3] (setting [7]); 81% (active) in assay [3] (setting [8]); 36.3% in assay [3] (at 50.0 µM); -8% in assay [4] (setting [7]); 35% in assay [4] (setting [8]); 31.8% in assay [4] (at 50.0 µM). The growth inhibition is 0% in assay [5] (setting [7]); 90% (active) in assay [5] (setting [8]); 63.8% in assay [5] (at 50.0 µM); -2% in assay [6] (setting [7]); 83% (active) in assay [6] (setting [8]); 54.6% in assay [6] (at 50.0 µM).
With `O=C1/C(=C/c2ccccc2)CN(C(=O)C(F)(F)F)C/C1=C\c1ccccc1`, the growth inhibition in assay [1] (setting [7]) is 63%; in assay [1] (setting [8]), 84% (active); in assay [1] (at 50.0 µM), 65.3%; in assay [2] (setting [7]), 43%; in assay [2] (setting [8]), 80% (active); in assay [2] (at 50.0 µM), 40%. In addition, the growth inhibition in assay [3] (setting [7]) was 52%; in assay [3] (setting [8]), 94% (active); in assay [3] (at 50.0 µM), 46%; in assay [4] (setting [7]), 41%; in assay [4] (setting [8]), 78% (active); in assay [4] (at 50.0 µM), 42.2%. The growth inhibition was 53% in assay [5] (setting [7]); 93% (active) in assay [5] (setting [8]); 55.1% in assay [5] (at 50.0 µM); 66% in assay [6] (setting [7]); 92% (active) in assay [6] (setting [8]); 53.6% in assay [6] (at 50.0 µM).
On to `NNC(=S)N/N=C(/C(=O)Nc1ccc(Cl)c(Cl)c1)C(C1OC(=O)c2ccccc21)[N+](=O)[O-]` (configuration not stated), for which the growth inhibition in assay [1] (setting [7]) was 27%; in assay [1] (setting [8]), 44%; in assay [1] (at 50.0 µM), 26.6%; in assay [2] (setting [7]), 20%; in assay [2] (setting [8]) it was 39%; in assay [2] (at 50.0 µM), 4.45%. In addition, the growth inhibition in assay [3] (setting [7]) is 9%; in assay [3] (setting [8]), 59%; in assay [3] (at 50.0 µM), 34.4%; in assay [4] (setting [7]), 31%; in assay [4] (setting [8]), 48%; in assay [4] (at 50.0 µM), 23.4%. The growth inhibition in assay [5] (setting [7]) was 28%; in assay [5] (setting [8]) it was 62%; in assay [5] (at 50.0 µM), 32.5%.
On to `COc1ccc(OC)c(NC(=O)CCCC(=O)CC(=O)c2cccnc2)c1`, for which the growth inhibition in assay [1] (setting [7]) was 63%; in assay [1] (setting [8]) it was 62%; in assay [1] (at 50.0 µM) it was 4.45%; in assay [2] (setting [7]), 50%; in assay [2] (setting [8]), 53%; in assay [2] (at 50.0 µM) it was 1.8%. Also, the growth inhibition in assay [3] (setting [7]) was 69%; in assay [3] (setting [8]), 70% (active); in assay [3] (at 50.0 µM), -5.2%; in assay [4] (setting [7]), 53%; in assay [4] (setting [8]), 55%; in assay [4] (at 50.0 µM), 39.8%. In addition, the growth inhibition in assay [5] (setting [7]) was 57%; in assay [5] (setting [8]), 62%; in assay [5] (at 50.0 µM), -4.8%.
On to `CCCCCCCCCCCCS`, for which the growth inhibition in assay [1] (setting [7]) is 0%; in assay [1] (setting [8]), -3%; in assay [1] (at 50.0 µM), 26.2%; in assay [2] (setting [7]) it was -1%; in assay [2] (setting [8]), -1%; in assay [2] (at 50.0 µM), 6.25%. Besides, the growth inhibition in assay [3] (setting [7]) was -3%; in assay [3] (setting [8]), -1%; in assay [3] (at 50.0 µM), 15.9%; in assay [4] (setting [7]), -2%; in assay [4] (setting [8]), 1%; in assay [4] (at 50.0 µM), 43.3%. In addition, the values for the growth inhibition in assay [5] (setting [7]), in assay [5] (setting [8]) and in assay [5] (at 50.0 µM) were 2%, -3% and -20.6%, respectively.
Turning to `CCc1cc(CC)c(-c2ccco2)c(COC(=O)NC)c1`, the growth inhibition in assay [1] (setting [7]) is -1%; in assay [1] (setting [8]), 68%; in assay [1] (at 50.0 µM), 95.4% (active); in assay [2] (setting [7]), -3%; in assay [2] (setting [8]), 64%; in assay [2] (at 50.0 µM), 94.2% (active). The growth inhibition is -4% in assay [3] (setting [7]); 78% (active) in assay [3] (setting [8]); 94.3% (active) in assay [3] (at 50.0 µM); -7% in assay [4] (setting [7]); 25% in assay [4] (setting [8]); 77.4% (active) in assay [4] (at 50.0 µM). Further, the values for the growth inhibition in assay [5] (setting [7]), in assay [5] (setting [8]) and in assay [5] (at 50.0 µM) were -8%, 72% (active) and 96% (active), respectively.
Turning to `CN(C)CCC1(C2=CCCC2)CC/C(=C\c2ccc(Cl)cc2)C1=O` (configuration not stated), the growth inhibition is 24% in assay [1] (setting [7]); 86% (active) in assay [1] (setting [8]); 94.3% (active) in assay [1] (at 50.0 µM); 28% in assay [2] (setting [7]); 96% (active) in assay [2] (setting [8]); 94.3% (active) in assay [2] (at 50.0 µM). In addition, the growth inhibition in assay [3] (setting [7]) was 26%; in assay [3] (setting [8]), 97% (active); in assay [3] (at 50.0 µM), 94% (active); in assay [4] (setting [7]), 31%; in assay [4] (setting [8]), 97% (active); in assay [4] (at 50.0 µM) it was 92.3% (active). Moreover, the growth inhibition in assay [5] (setting [7]) is 37%; in assay [5] (setting [8]) it was 98% (active); in assay [5] (at 50.0 µM) it was 92.2% (active).
